Experiment [1] is described as follows: growth inhibition of DIPG glioma cells, dose response, cell-based, SU-DIPG-XVII, MIPE5.0, CellTiter-Glo, qHTS (AID 1347060; cut-off not given, nearly all actives have AC50 up to about 26 µM;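 as to AC50: cells exposed to compound for 48 hours before viability readout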). The note with it: SU-DIPG-XVII viability, CellTiter-Glo ATP luminescence.
Experiment [2] in a line: growth inhibition of DIPG glioma cells, dose response, cell-based, SU-DIPG-XIII, MIPE4.0, CellTiter-Glo, qHTS (AID 1347061; cut-off not given, nearly all actives have AC50 up to about 37 µM;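 also: cells exposed to compound for 48 hours before readout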). Conditions: SU-DIPG-XIII viability, CellTiter-Glo ATP luminescence. (Cellular ATP, detected with luciferase, serves as a proxy for viable cell number.)
Experiment [3] in a line: growth inhibition of DIPG glioma cells, dose response, cell-based, JHH-DIPG-1, MIPE4.0, CellTiter-Glo, qHTS (AID 1347062; cut-off not given, nearly all actives have AC50 up to about 27 µM). The note with it: JHH-DIPG-1 viability, CellTiter-Glo ATP luminescence.
Experiment [4] can be described thus: growth inhibition of DIPG glioma cells, dose response, cell-based, SU-DIPG-XIII, MIPE5.0, CellTiter-Glo, qHTS (AID 1347064; cut-off not given, nearly all actives have AC50 up to about 23 µM). The note with it: SU-DIPG-XIII viability, CellTiter-Glo ATP luminescence.
A short description of experiment [5]: viability loss in pontine glioma line – cell-based, SU-DIPG-XXV, MIPE5.0, CellTiter-Glo, qHTS, dose response (AID 1347065; cut-off not given, nearly all actives have AC50 up to about 26 µM;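 also: cells exposed to compound for 48 hours before ATP readout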). The note with it: CellTiter-Glo ATP luminescence.
Experiment [6] in a line: SU-DIPG-VI glioma cell viability, MIPE4.0 library, CellTiter-Glo luminescence, qHTS (AID 1347066; cut-off not given, nearly all actives have AC50 up to about 30 µM;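 also: cells exposed to compound for 48 hours before readout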). Conditions: CellTiter-Glo ATP luminescence.
The nature of experiment [7]: JHH-DIPG-1 glioma cell viability, MIPE5.0 library, CellTiter-Glo luminescence, qHTS (AID 1347067; cut-off not given, nearly all actives have AC50 up to about 26 µM;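 also: cells exposed to compound for 48 hours before readout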). The note with it: JHH-DIPG-1 glioma viability, CellTiter-Glo ATP luminescence.
Experiment [8] in a line: SU-DIPG-XXV glioma cell viability, MIPE5.0 library, qHTS (AID 1347068; cut-off not given, nearly all actives have IC50 up to about 30 µM). A general note: qHTS replaces the single test concentration by a dilution series.
A short description of experiment [9]: sensitizers of A549 cells to miR-34 induction, primary screen, imaging, A549 dox-inducible miR-34, nuclei and caspase counts (AID 1347080;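 active = compounds whose cell count with miR-34 switched on is under 0.7 times the count with it off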). Conditions: A549 miR-34 inducible, Hoechst nuclei count, 48 h.
Experiment [10] can be described thus: modifiers of HSF1 nuclear foci, imaging, Selleck Cancer Library (AID 1347162; in the data active = plate-normalised HSF1 focus index below about 0.46). The note with it: human cells, at 10 µM; SSMD: measured here: HSF1 foci SSMD mean; cell count: measured here: cell number; plate-normalised HSF1 focus index: stronger effect = lower value.
The nature of experiment [11]: survival rescue of mitochondrial mutant cells in low glucose, primary screen, MELAS cybrids, Rieske KO mouse fibroblasts, CellTiter-Glo (AID 1508586;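 active = mean z-score across replicates of 1.96 or higher in either the MELAS or the Rieske mutant cell line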;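 also: z relative to plate mean and SD of compound and empty wells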).
Experiment [12] in a line: ovarian cancer cell viability with rucaparib, profiling panel, oncology-focused library, rucaparib conditional (AID 1508598). The note with it: patient-derived ovarian cancer cells, CellTiter-Glo viability, 144 h, stronger effect = lower value.
Experiment [13] in a line: growth inhibition of DIPG glioma cells, dose response, cell-based, SU-DIPG-IV, MIPE4.0, CellTiter-Glo, qHTS (AID 1347063; cut-off not given, nearly all actives have AC50 up to about 30 µM;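 also: compound exposure lasted 48 hours before the viability readout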). The note with it: SU-DIPG-IV viability, CellTiter-Glo ATP luminescence.
Setting [14] is: stronger effect = lower value, cell number ratio, induced over uninduced.
Setting [15] is: measured here: relative caspase fold change +Dox/-Dox.
Setting [16] is: measured here: total cells with miR-34 induction, stronger effect = lower value.
[17] abbreviates: measured here: total cells without miR-34 induction.
[18] abbreviates: MELAS cybrid survival, CellTiter-Glo 48 h, stronger effect = higher value.
Setting [19] is: Rieske KO mouse fibroblast survival, CellTiter-Glo 72 h.

Values joined by “and” are separate entries in the source; they are usually repeats but may differ in a detail not shown here. Equal values may be shown once. Records with an inconclusive call do not appear. Active and inactive are the calls of the source.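 The calls were made as follows, unless noted: active = normalized viability below 100% at a tested concentration; inactive = the rest.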

Broadly, the viability is a read-out of living cells in per cent, often relative to untreated cells. Broadly, the AC50 is the midpoint of the concentration-response curve, whichever way the signal moves.

With `COc1nc(C)cnc1NS(=O)(=O)c1cccnc1-c1ccc(-c2nnco2)cc1`, the outcome in experiment [1], in [2], in [3], in experiment [4], in [5] and in [6] was inactive. For the same compound, the result in [7] and in experiment [8] was inactive. The fold change is 0.916 (inactive) in experiment [9] (setting [14]) and 0.943 in [9] (setting [15]). For the same compound, the cell count was found to be 8060 in experiment [9] (setting [16]), 8800 in experiment [9] (setting [17]) and 7220 in [10]. In experiment [10], this compound showed an SSMD of 2.08. Besides, in experiment [10], the plate-normalised HSF1 focus index is 1.13 (inactive). Also, the z-score in [11] (setting [18]) was -0.393 (inactive); in experiment [11] (setting [19]), 0.676. The viability is 110% (inactive) in experiment [12] (at 0.000305 µM, OCI-C5x cells, with rucaparib 10 µM, 100% = cells with rucaparib alone); 112% (inactive) in experiment [12] (at 0.000305 µM, OCI-C5x cells, without rucaparib); 102% (inactive) in experiment [12] (at 0.000305 µM, OCI-P5x cells, with rucaparib 20 µM, 100% = cells with rucaparib alone); 109% (inactive) in experiment [12] (at 0.000305 µM, OCI-P5x cells, without rucaparib); 108% (inactive) in [12] (at 0.00122 µM, OCI-C5x cells, with rucaparib 10 µM, 100% = cells with rucaparib alone); 117% (inactive) in experiment [12] (at 0.00122 µM, OCI-C5x cells, without rucaparib). Besides, the viability in experiment [12] (at 0.00122 µM, OCI-P5x cells, with rucaparib 20 µM, 100% = cells with rucaparib alone) was 106% (inactive); in experiment [12] (at 0.00122 µM, OCI-P5x cells, without rucaparib), 109% (inactive); in [12] (at 0.00488 µM, OCI-C5x cells, with rucaparib 10 µM, 100% = cells with rucaparib alone), 98.1% (active); in experiment [12] (at 0.00488 µM, OCI-C5x cells, without rucaparib), 114% (inactive); in experiment [12] (at 0.00488 µM, OCI-P5x cells, with rucaparib 20 µM, 100% = cells with rucaparib alone), 104% (inactive); in [12] (at 0.00488 µM, OCI-P5x cells, without rucaparib), 109% (inactive). For the same compound, the viability in experiment [12] (at 0.0195 µM, OCI-C5x cells, with rucaparib 10 µM, 100% = cells with rucaparib alone) is 111% (inactive); in experiment [12] (at 0.0195 µM, OCI-C5x cells, without rucaparib), 110% (inactive); in [12] (at 0.0195 µM, OCI-P5x cells, with rucaparib 20 µM, 100% = cells with rucaparib alone), 100% (inactive); in experiment [12] (at 0.0195 µM, OCI-P5x cells, without rucaparib) it was 108% (inactive); in [12] (at 0.0781 µM, OCI-C5x cells, with rucaparib 10 µM, 100% = cells with rucaparib alone), 103% (inactive); in experiment [12] (at 0.0781 µM, OCI-C5x cells, without rucaparib), 113% (inactive). Besides, the viability in [12] (at 0.0781 µM, OCI-P5x cells, with rucaparib 20 µM, 100% = cells with rucaparib alone) was 104% (inactive); in experiment [12] (at 0.0781 µM, OCI-P5x cells, without rucaparib) it was 110% (inactive); in [12] (at 0.313 µM, OCI-C5x cells, with rucaparib 10 µM, 100% = cells with rucaparib alone), 105% (inactive); in [12] (at 0.313 µM, OCI-C5x cells, without rucaparib), 112% (inactive); in experiment [12] (at 0.313 µM, OCI-P5x cells, with rucaparib 20 µM, 100% = cells with rucaparib alone), 103% (inactive); in experiment [12] (at 0.313 µM, OCI-P5x cells, without rucaparib), 108% (inactive). The viability in experiment [12] (at 1.25 µM, OCI-C5x cells, with rucaparib 10 µM, 100% = cells with rucaparib alone) was 97.7% (active); in experiment [12] (at 1.25 µM, OCI-C5x cells, without rucaparib), 112% (inactive); in experiment [12] (at 1.25 µM, OCI-P5x cells, with rucaparib 20 µM, 100% = cells with rucaparib alone) it was 104% (inactive); in [12] (at 1.25 µM, OCI-P5x cells, without rucaparib), 111% (inactive); in experiment [12] (at 5 µM, OCI-C5x cells, with rucaparib 10 µM, 100% = cells with rucaparib alone) it was 106% (inactive); in experiment [12] (at 5 µM, OCI-C5x cells, without rucaparib) it was 116% (inactive). Besides, the viability in experiment [12] (at 5 µM, OCI-P5x cells, with rucaparib 20 µM, 100% = cells with rucaparib alone) is 99% (active); in experiment [12] (at 5 µM, OCI-P5x cells, without rucaparib), 106% (inactive).

Regarding `CC(C)(O)CCc1ccc(OCc2cc(-c3cccc(OC(F)F)c3)c3ncccc3c2)cc1`, the AC50 in [1] and in experiment [7] was 23.5 µM (active) throughout. Besides, the compound was called inactive in experiment [2], in experiment [3], in experiment [13] and in [6].

Consider `CCCCCCCCCCCCCCCC(=O)O[C@@H]1[C@@H](O)[C@@H](O)[C@@H]([C@H](NC(=O)[C@@H]2C[C@@H](CCC)CN2C)[C@H](C)Cl)O[C@@H]1SC`, for which the compound was classed as inactive in experiment [1], in [2], in experiment [3], in [13], in experiment [6] and in experiment [8]. Besides, the AC50 in experiment [7] is 10.5 µM (active).

With `O=C(O)CCCc1c[nH]c2ccccc12`, the call in [1], in experiment [2], in experiment [3], in experiment [4], in [5] and in experiment [6] was inactive. Further, the compound was classed as inactive in experiment [7] and in [8]. For the same compound, the fold change in [9] (setting [14]) was 0.897 (inactive) and 0.923 (inactive); in experiment [9] (setting [15]), 0.369 and 0.81. Besides, the cell count in experiment [9] (setting [16]) was 8600 and 8570; in experiment [9] (setting [17]), 9590 and 9280. Besides, the z-score in experiment [11] (setting [18]) is 0.687 (inactive) and -0.261 (inactive); in experiment [11] (setting [19]) it was 0.218 and 0.556.

The values above are taken from PubChem BioAssay.
